The source of these data is PubChem BioAssay (NCATS).

What all share (assay): Cytotoxic Profiling of Annotated Libraries Using Quantitative High-Throughput Screening (AID 1296008); also: nearly all actives have a fitted effect of over 60% in size
Holding throughout (details): Five cell lines viability, CellTiter-Glo ATP luminescence, 48-72 h; max response: hits give low values
Background: In ATP-based viability assays light output follows the ATP content of the culture.

Test [1] has as its system CRL-7250. Put shortly: (§1)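 Cells exposed to compounds for 48 or 72 hr at 37 degrees Celsius. Viability read as ATP-coupled luminescence with CellTiter-Glo after 10 min at room temperature.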
In test [2] the test system is HEK293. Put shortly: as §1
Test [3] deals with HaCat. The procedure, abridged:
as §1

Molecules are shown by their SMILES. Inconclusive results are not listed. Values without a mark were called inactive. Active and inactive are the calls of the source. Calls follow the shape of the dose curve; as a rule, active = well fitted inhibition curve with a large enough effect; inconclusive = small, poorly fitted or top-dose-only effect; inactive = flat fitted curve, though single readings scatter.
% is scaled to controls: 0 for no effect and ±100 for the full control effect; potency is read from the fitted curve at half-maximal effect.

With `C=C(CO)C(=O)O[C@H]1C/C(C)=C/CC/C(CO)=C/[C@H]2OC(=O)C(=C)[C@H]12`, the max response is -2.43% in test [1] and -5.5% in test [2]. Further, the compound was called inactive in test [3].
Regarding `CC(C)C1(OO)C=C2C(=O)CC3C(C)(C(=O)O)CCCC3(C)C2CC1` (stereo unspecified), the max response in test [1] is -0.339%; in test [2], 2.31%. In test [3], the call was inactive.
With `C/C=C(\C)C(=O)O[C@H]1[C@H](OC(C)=O)[C@]2(CO)[C@H](O)[C@H](O)[C@]3(C)C(=CCC4[C@@]5(C)CC[C@H](O[C@@H]6O[C@H](C(=O)O)[C@@H](O)[C@H](O[C@@H]7OC[C@H](O)[C@H](O[C@@H]8OC[C@H](O)[C@H](O)[C@H]8O)[C@H]7O)[C@H]6O[C@@H]6O[C@H](CO)[C@@H](O)[C@H](O)[C@H]6O)C(C)(C)C5CC[C@]43C)[C@@H]2CC1(C)C` (stereo partly specified), the max response in test [1] was 4.83%; in test [3], 3.31%. For the same compound, the result in test [2] was inactive.
With `CC1=CC2/C=C(\C)CCC(O)C3OC(C)(C)OC3CC(=O)OC23C(=O)NC(CC(C)C)C3C1C` (stereo unspecified), the max response was 0.49% in test [1] and 2.48% in test [2]. Besides, in test [3], the result was inactive.
With `COC1CC(O[C@H]2CC[C@]3(C=O)C4CC[C@]5(C)[C@@H](C6=CC(=O)OC6)CC[C@]5(O)[C@@H]4CC[C@]3(O)C2)OC(C)C1O[C@@H]1O[C@H](CO)[C@@H](O)[C@H](O)[C@H]1O` (stereo partly specified), the figures for the Potency in test [1], in test [2] and in test [3] were 96.8 nM (active), 153 nM (active) and 1530 nM (active), respectively.
Regarding `C[C@]12CC[C@H]3[C@@H]([C@H](O)CC4=CC(=O)CC[C@@]43C)[C@@H]1CC[C@@H]2O`, the outcome in test [1] was inactive. Besides, the max response was -7.8% in test [2] and -25.7% in test [3].
`C/C=C(\C)C(=O)OC1CC2C(C)(C)OC(=O)CC(OC(C)=O)C2(C)C2CC(OC(=O)C(C)C)C3(C)C(c4ccoc4)CC4OC43C12C` (stereo unspecified): the compound was called inactive in test [1] and in test [3]. Moreover, in test [2], the max response is -0.997%.
Regarding `COc1cc(C(=O)O[C@H]2[C@@H]3C=CO[C@@H](O[C@@H]4O[C@H](CO)[C@@H](O)[C@H](O)[C@H]4O)[C@@H]3[C@@]3(CO)O[C@@H]23)ccc1O`, the max response in test [1] was -1.79%; in test [2] it was 4.28%. Further, in test [3], the compound was classed as inactive.
In the case of `COC(=O)C1(C)CCC(=O)C2(C)c3c(O)cc(C(C)C)cc3C(O)C(OC(C)=O)C12` (stereo unspecified), the max response in test [1] was -1.03%; in test [2], -0.554%; in test [3] it was -0.878%.
As for `C[C@@](O)(COc1ccc(C#N)cc1)C(=O)Nc1ccc(C#N)c(C(F)(F)F)c1`, in test [1], the max response was -2.54%. Moreover, in test [2], the Potency is 14600 nM (active). Besides, the outcome in test [3] was inactive.
Consider `OCCCCC#Cc1cncc(OC[C@@H]2CCN2)c1`, for which the result in test [1] and in test [3] was inactive. The max response in test [2] was -3.98%.
In the case of `COC1=CC(=O)O[C@@H](/C=C/c2ccccc2)C1`, the max response is -9.99% in test [1] and -8.8% in test [2]. In addition, in test [3], the compound was called inactive.
Take `COC1C(O)C(OC2CCC3(C=O)C(CCC4C3CCC3(C)C(C5=CC(=O)OC5)CCC43O)C2)OC(C)C1OC1OC(CO)C(O)C(O)C1O` (stereo unspecified): the figures for the Potency in test [1], in test [2] and in test [3] were 172 nM (active), 243 nM (active) and 1720 nM (active), respectively.
`COc1cc(C)[nH]c(=O)c1CNC(=O)c1c(C)n([C@H](C)C2CCOCC2)c2ccccc12`: the result in test [1] and in test [2] was inactive. In addition, the max response in test [3] was 4.27%.
Consider `C[C@H]1C(=O)O[C@H]2[C@H](O)[C@]34C5OC(=O)[C@]3(O[C@@H]3OC(=O)[C@H](O)C34[C@H](C(C)(C)C)[C@H]5O)C12O` (stereo partly specified), for which the outcome in test [1] and in test [3] was inactive. Further, the max response in test [2] is -8.69%.
Turning to `C[C@H](NC(=O)Cc1cc(F)cc(F)c1)C(=O)N[C@@H]1N=C(c2ccccc2)c2ccccc2N(C)C1=O`, the call in test [1] and in test [3] was inactive. Besides, the max response in test [2] was -14.2%.
As to `CN1C(=O)c2ccccc2NC(=O)[C@]12O[C@@H]2c1ccccc1`, the max response was -12.4% in test [1] and -12.1% in test [3]. In test [2], the call was inactive.
Regarding `CC(=O)OC1CC(O)C(C)(C)C2CC(OC(C)=O)C3(C)C(CCC4(C)C(c5ccoc5)C(=O)C5OC543)C12C` (stereo unspecified), the max response was -0.447% in test [1], -14.4% in test [2] and -11.6% in test [3].
With `COC1CC(O[C@H]2CC[C@@]3(C)C(=CCC4C3C(O)[C@@H](O)[C@]3(C)[C@@H](C(C)=O)CC[C@]43O)C2)OC(C)C1OC1CC(OC)C(OC2OC(C)C(O)C(O)C2O)C(C)O1` (stereo partly specified), the max response in test [1] is -8.18%. For the same compound, the call in test [2] and in test [3] was inactive.
Consider `COC(=O)C1(C)CCC(O)C2(C)c3cc(O)c(C(C)C)cc3C(O)C(OC(C)=O)C12` (stereo unspecified), for which the result in test [1] and in test [3] was inactive. For the same compound, the max response in test [2] was 3.05%.
Take `CC(C)[C@@H](CN1CC[C@@](C)(c2cccc(O)c2)[C@@H](C)C1)NC(=O)[C@H]1Cc2ccc(O)cc2CN1`: the compound was classed as inactive in test [1] and in test [3]. In addition, the max response in test [2] is -18.6%.
With `O=C1C[C@@H]2OCC=C3CN4CC[C@]56c7ccccc7N1[C@H]5[C@H]2[C@H]3C[C@H]46`, the result in test [1] and in test [3] was inactive. In addition, the max response in test [2] was -6.49%.
